This is part of a sample that, as a whole, favours compounds with a hit. Of some 83,000 tested, about 20% had one in any assay.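 Growth was measured after 48 h exposure to one concentration of compound in 96-well plates. Values under 10 count as active.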 Calls of active or inactive are those of the source.

The experiment concerns ACHN renal. The experiment can be described thus: NCI-60 one-dose screen, 48 h (100 = growth as untreated, 0 = no growth, -100 = all killed). Particulars: 10 µM unless noted. Here is the method: Growth inhibition of the ACHN human tumor cell line is measured as a screen for anti-cancer activity. Cells are grown in 96 well plates and exposed to the test compound for 48 hours. Compounds are tested at a single concentration, which is 10^-5 M for most compounds. The reported endpoint is percent growth (GI% or GIPRCNT), where numbers from 0 - 100% represent growth inhibition, and numbers from -100% - 0 represent cell death. For example, a value of 40 represents 60% growth inhibition. A value of 0 means no net growth occurred over the course of the experiment. A value of -40 indicates 40% of cells at the beginning of the experiment died by the end of the experiment. A value of -100 means all cells are dead at the end of the experiment.
NCI-60 Human Tumor Cell Lines Screen was performed using the standard one-dose NCI protocol, which is described in more detail at https://dtp.cancer.gov/discovery_development/nci-60/default.htm.
Compounds with GIPRCNT values below 10 were considered active. Activity score was based on GIPRCNT using the following formula: […]
Score is 0 for GIPRCNT values of 100 or above, 50 for GIPRCNT values of 0, and 100 for GIPRCNT values of -100.
For `CN1CCC(COc2cnc(-c3cccc(Cn4nc(-c5cccc(C#N)c5)ccc4=O)c3)nc2)CC1`, the growth is 74.4% (inactive). The same measure for `COc1cc(OC)c(/C=C/S(=O)(=O)Cc2ccc(OC)c(NCC(=O)O)c2)c(OC)c1`: 30.2% (inactive). The same measure for `O=C(Cn1ccc2ccccc21)Nc1ccc(-c2nc3ccccc3s2)cc1`: 111% (inactive); for `CC/C=C\C[C@H]1C/C=C2/C(=O)C=C[C@@H]2C/C=C\CCCC(=O)O1`: -89.3% (active). The same measure for `Nc1cc(C(F)(F)F)c(-c2cc(N3CCOCC3)nc(N3CCOCC3)n2)cn1`: -8.54% (active). With `Cn1c(Nc2ccc(C(F)(F)F)cc2)nc2cc(Oc3ccnc(-c4ncc(C(F)(F)F)[nH]4)c3)ccc21`, the growth was 42.2% (inactive). The same measure for `COc1ccc2c(OCc3nnc4ccc(-c5ccccc5)nn34)ccnc2c1`: 97.2% [2.5 µM] (inactive); for `CNC(=O)c1cc(Oc2ccc(NC(=O)Nc3ccc(Cl)c(C(F)(F)F)c3)c(F)c2)ccn1`: 0.875% (active). `Cn1ncc(Cl)c1-c1cc(C(=O)N[C@H](CN)Cc2cccc(F)c2)sc1Cl`: the growth is 18.7% (inactive). With `Cc1oc2c(C(=O)N/N=C\c3ccc(O)cc3O)c[nH]c2c1C`, the growth is -7.76% (active). The same measure for `CNC(=O)c1cc(Oc2cccc3nc(Nc4ccc(Cl)c(F)c4)ccc23)ccn1`: 38.5% (inactive); for `CN1CCN(CC(=O)Nc2ccc(-c3nc4ccccc4s3)cc2)CC1`: 71.2% (inactive). The same measure for `C[C@H]1Oc2cc(cnc2N)-c2c(nn(C)c2C#N)CN(C)C(=O)c2ccc(F)cc21`: 86% (inactive); for `Cc1cc2c(-c3nc4ccccn4c3NC34CC5CC(CC(C5)C3)C4)c(O)c(O)cc2c(O)c1-c1c(C)cc2c(-c3nc4ccccn4c3NC34CC5CC(CC(C5)C3)C4)c(O)c(O)cc2c1O`: 7.04% (active). `O=C1CSC(c2c(F)cccc2Cl)N1NC(=O)C(O)(c1ccccc1)c1ccccc1` (stereo not given): the growth was 99.9% (inactive). With `C=C1C(=O)O[C@H]2[C@H]1CC/C(C=Nc1c(N)cc(C(F)(F)F)cc1C(F)(F)F)=C\CC[C@@]1(C)O[C@@H]21`, the growth was -89.4% (active). As for `O=C(Cn1cncn1)Nc1ccc(-c2nc3ccccc3s2)cc1`, the growth was 110% (inactive).

Regarding `[2H]C1([2H])[C@H](C)O[C@H](C)C([2H])([2H])N1c1ccc(NC(=O)c2cccc(-c3ccc(OC(F)(F)F)cc3)c2C)cn1`, the growth is 78.1% (inactive). Consider `CNC(=O)c1cccc2cc(Oc3ccnc4cc(OCC5(N)CC5)c(OC)cc34)ccc12`, for which the growth was 30.9% (inactive). The same measure for `C/C(=C(/c1ccc(Cl)cc1)c1ccc(OCCN2CCCCCC2)cc1)c1ccccc1`: 96.3% (inactive); for `Clc1ccc(C(Cn2ccnc2)OCc2ccsc2Cl)c(Cl)c1` (stereo not given): 56.9% (inactive). The same measure for `O=c1sn(-c2cccc3ccccc23)c(=O)n1Cc1ccccc1`: 106% (inactive); for `O=c1[nH]c([C@@H]2CCCN2)nc2c1oc1ccc(Cl)cc12`: 71.5% (inactive).

As for `O=C(Cc1ccc(/C=C/C(=O)c2ncc[nH]2)cc1)Nc1ccc(Br)cc1`, the growth was 2.05% (active). For `CCCCn1c(C)nc2ccc(Nc3nc(N4CCN(C)CC4)nc4nc[nH]c34)cc21`, the growth is 106% (inactive). For the compound `CCN1CCN(c2cc(C)nc(N(CCCNc3ccnc4cc(Cl)ccc34)Cc3ccc4c(c3)OCO4)n2)CC1`, the growth was -0.628% (active).

In the case of `C#Cc1cccc(Nc2ncnc3cc(OC)c(OCCCCCCC(=O)NO)cc23)c1`, the growth is -30.1% (active).

As to `Cc1nc2cc(-c3nn(C(C)C)c4ncnc(N)c34)ccc2o1`, the growth is -13.4% (active). The same measure for `COc1ccc2c(CCC(c3ccccc3)c3ccccc3)c3[n+](cc2c1OC)CCc1cc2c(cc1-3)OCO2`: 23.4% (inactive); for `CCCCCCC1(/C=N/NC(N)=O)NC(=O)NC1=O` (stereo not given): 105% (inactive); for `CCN1CCN(Cc2ccc(NC(=O)Nc3nc(-c4cc(OC)c(OC)c(OC)c4)cs3)cc2C(F)(F)F)CC1`: 20.8% (inactive). As to `CCN1CCN(Cc2ccc(-c3cc4c(N[C@H](C)c5ccccc5)ncnc4[nH]3)cc2)CC1`, the growth was 9.72% (active).

Take `CCN1CCN(c2nc(C)cc(N(CCNc3ccnc4cc(Cl)ccc34)Cc3ccc4c(c3)OCO4)n2)CC1`: the growth is -17.2% (active). The same measure for `C=C1C(=O)O[C@H]2[C@H]1CC/C(Cn1cc(-c3cc(C)c(C)cc3C)nn1)=C\CC[C@@]1(C)O[C@@H]21`: -86.7% (active); for `Cc1ccc(C(=O)Nc2ccc(CN3CCN(C)CC3)c(C(F)(F)F)c2)cc1C#Cc1cnc2cccnn12`: -100% (active); for `C#Cc1cccc(Nc2ncnc3cc4c(cc23)OCCOCCOCCO4)c1`: 16.3% (inactive). The same measure for `Brc1ccc([I+]c2ccc(Br)cc2)cc1`: 39% (inactive); for `Cc1cc(NCC(=O)Nc2ccc(-c3nc4ccccc4s3)cc2)no1`: 111% (inactive); for `CC(C)=CCc1cc2c(cc1O)C1=C(C(=O)C3=C(NCCS3(=O)=O)C1=O)C(C=C(C)C)O2` (stereo not given): 62.4% (inactive). The same measure for `C=CC(=O)Nc1cc2c(Nc3ccc(F)c(Cl)c3)ncnc2cc1OCCCN1CCOCC1`: 2.82% (active).

(Values after PubChem BioAssay (NCI).)
